Several values for one entry are separate records, joined by “and”; a condition that tells them apart may be missing. Equal values may be shown once. Activity calls are given as the source filed them. The calls were made as follows: active = hit-call score of the fitted dose curve at least 0.9, where 1 is the maximum; inactive = score below 0.9.

Read-out in the first test: Matrix Metallopeptidase 1 (MMP1), MMP1 (gene 4312)
The experiment in a line: BSK_MyoF_MMP1: BioMAP Diversity Plus: MyoF Assay for Matrix Metallopeptidase 1 (MMP1) Biomarker Activity (AID 2284268). Conditions: primary human lung fibroblasts. The essentials: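 Lung fibroblast cultures were dosed with test chemicals and, after 24 h, MMP1 levels were measured by ELISA; responses were referenced to DMSO and analysed for increases.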
As for `O=[N+]([O-])c1ccc2c3c(cccc13)CC2`, the AC50 is 20 µM (active).
In the case of `O=C(O)CCC(F)(C(F)(F)F)C(F)(F)F`, the outcome was inactive.
On to `O=C(O)C(F)(F)C(F)(F)C(F)(F)C(F)(F)C(F)(F)C(F)(F)F`, for which the outcome was inactive.
Still for that read-out and setting: for `CCOP(=S)(OCC)SCCS(=O)(=O)CC` the value was “inactive”; for `BrCCBr`, “inactive”.
Still for that read-out and setting: for `CCSC(C)CC1CC(=O)C(C(CC)=NOC/C=C/Cl)=C(O)C1` (configuration not stated) the value was “inactive”.
For `ClC(Cl)=C(Cl)C(Cl)=C(Cl)Cl`, the outcome was inactive.
Same read-out and setting: next, `COP(=S)(OC)Oc1ccc(S(=O)(=O)N(C)C)cc1`: “inactive”.
Consider `Nc1ncc([N+](=O)[O-])s1`, for which the outcome was inactive.
Turning to `C(=NC1CCCCC1)=NC1CCCCC1`, the AC50 was 4.75 µM (active).
`COC(=O)c1sccc1S(=O)(=O)NC(=O)Nc1nc(C)nc(OC)n1`: the outcome was inactive.
Turning to `CC(C)CCCCCCOC(=O)c1ccccc1C(=O)OCCCCCCC(C)C`, the result was inactive.
For the compound `COP(=S)(OC)Oc1cc(Cl)c(Cl)cc1Cl`, the AC50 was 20 µM (active).
As to `NC(=S)Nc1ccccc1`, the result was inactive.
In the case of `Nc1ccc(-c2ccc(N)c(Cl)c2)cc1Cl`, the AC50 was 7.38 µM (active).
Take `CCNc1nc(NC(C)(C)C)nc(SC)n1`: the concentration at half-maximal activity (AC50) was 31.5 µM (active).
Turning to `CCCCCCCCC(=O)NCc1ccc(O)c(OC)c1`, the result was inactive.
Same read-out and setting: next, `COC[C@H](C)N(C(=O)CCl)c1c(C)csc1C`: “inactive”; `Oc1ccc(-c2ccccc2)cc1`: “inactive”.
On to `OCc1ccco1`, for which the result was inactive.
Take `O=S(=O)(c1ccc(Cl)cc1)c1ccc(Cl)cc1`: the outcome was inactive.
For `ClC1=C(Cl)[C@]2(Cl)[C@H]3[C@H]([C@H]4C=C[C@H]3C4)[C@@]1(Cl)C2(Cl)Cl`, the concentration at half-maximal activity (AC50) is 20 µM (active).
With `CC(C)c1ccc(CO)cc1`, the outcome was inactive.
On to `CC1(C)Cc2cccc(O)c2O1`, for which the outcome was inactive.
As for `COP(=S)(OC)Oc1c(Cl)cc(C)cc1Cl`, the outcome was inactive.
As for `CCOC(=O)/C=C(C)/C=C/C[C@@H](C)CCCC(C)C`, the AC50 is 20 µM (active).
Take `Oc1c(I)cc(I)cc1I`: the AC50 is 5.11 µM (active).
On to `COc1cc(OC)nc(NC(=O)NS(=O)(=O)c2ncccc2C(=O)N(C)C)n1`, for which the outcome was inactive.
With `COP(=S)(OC)Oc1ccc(Sc2ccc(OP(=S)(OC)OC)cc2)cc1`, the AC50 is 7.48 µM (active).
On the same count and under the same terms, for `Nc1cccc2ccccc12` the value was 20 µM (active).
For `CCOP(=S)(OCC)Oc1ccc(S(C)=O)cc1` (configuration not stated), the result was inactive.
Still for that read-out and setting: next, `O=C(O)C(F)(F)C(F)(F)C(F)(F)C(F)(F)C(F)(F)C(F)(F)C(F)(F)C(F)(F)C(F)(F)C(F)(F)F`: “inactive”.
With `O=C(OC1CCCCC1)c1ccccc1C(=O)OC1CCCCC1`, the AC50 was 5.69 µM (active).
For the compound `CC(=O)C(Cl)C(=O)N(C)C` (configuration not stated), the result was inactive.
With `O=Cc1cccc(Oc2ccccc2)c1`, the outcome was inactive.
On to `CCCCC(CC)CO[N+](=O)[O-]` (configuration not stated), for which the AC50 is 31.6 µM (active).

Read-out in a further test: TIMP metallopeptidase inhibitor 1 (TIMP1), TIMP1 (gene 7076)
The experiment in a line: BSK_MyoF_TIMP1: BioMAP Diversity Plus: MyoF Assay for TIMP metallopeptidase inhibitor 1 (TIMP1) Biomarker Activity (AID 2284269). Conditions: primary human lung fibroblasts. The essentials: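 TIMP-1 levels were determined by ELISA in human lung fibroblasts treated for 24 h. DMSO served as negative control and baseline for upward curve fitting.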
For the compound `O=[N+]([O-])c1ccc2c3c(cccc13)CC2`, the result was inactive.
As to `O=C(O)CCC(F)(C(F)(F)F)C(F)(F)F`, the result was inactive.
Turning to `O=C(O)C(F)(F)C(F)(F)C(F)(F)C(F)(F)C(F)(F)C(F)(F)F`, the result was inactive.
Take `CCOP(=S)(OCC)SCCS(=O)(=O)CC`: the outcome was inactive.
With `BrCCBr`, the result was inactive.
On to `CCSC(C)CC1CC(=O)C(C(CC)=NOC/C=C/Cl)=C(O)C1` (configuration not stated), for which the result was inactive.
For `ClC(Cl)=C(Cl)C(Cl)=C(Cl)Cl`, the outcome was inactive.
The same measure, in the same setting: for `COP(=S)(OC)Oc1ccc(S(=O)(=O)N(C)C)cc1` the value was “inactive”.
As for `Nc1ncc([N+](=O)[O-])s1`, the result was inactive.
`C(=NC1CCCCC1)=NC1CCCCC1`: the half-maximal activity concentration (AC50) was 6.97 µM (active).
For the compound `COC(=O)c1sccc1S(=O)(=O)NC(=O)Nc1nc(C)nc(OC)n1`, the outcome was inactive.
Same read-out and setting: for `CC(C)CCCCCCOC(=O)c1ccccc1C(=O)OCCCCCCC(C)C` the value was “inactive”; for `COP(=S)(OC)Oc1cc(Cl)c(Cl)cc1Cl`, “inactive”; for `NC(=S)Nc1ccccc1`, “inactive”.
Regarding `Nc1ccc(-c2ccc(N)c(Cl)c2)cc1Cl`, the outcome was inactive.
For `CCNc1nc(NC(C)(C)C)nc(SC)n1`, the outcome was inactive.
On to `CCCCCCCCC(=O)NCc1ccc(O)c(OC)c1`, for which the outcome was inactive.
Take `COC[C@H](C)N(C(=O)CCl)c1c(C)csc1C`: the result was inactive.
Still for that read-out and setting: next, `Oc1ccc(-c2ccccc2)cc1`: “inactive”; `OCc1ccco1`: “inactive”; `O=S(=O)(c1ccc(Cl)cc1)c1ccc(Cl)cc1`: “inactive”.
`ClC1=C(Cl)[C@]2(Cl)[C@H]3[C@H]([C@H]4C=C[C@H]3C4)[C@@]1(Cl)C2(Cl)Cl`: the result was inactive.
`CC(C)c1ccc(CO)cc1`: the result was inactive.
On to `CC1(C)Cc2cccc(O)c2O1`, for which the outcome was inactive.
Take `COP(=S)(OC)Oc1c(Cl)cc(C)cc1Cl`: the result was inactive.
With `CCOC(=O)/C=C(C)/C=C/C[C@@H](C)CCCC(C)C`, the AC50 is 29.8 µM (active).
For `Oc1c(I)cc(I)cc1I`, the outcome was inactive.
As to `COc1cc(OC)nc(NC(=O)NS(=O)(=O)c2ncccc2C(=O)N(C)C)n1`, the result was inactive.
On to `COP(=S)(OC)Oc1ccc(Sc2ccc(OP(=S)(OC)OC)cc2)cc1`, for which the outcome was inactive.
In the case of `Nc1cccc2ccccc12`, the result was inactive.
As for `CCOP(=S)(OCC)Oc1ccc(S(C)=O)cc1` (configuration not stated), the outcome was inactive.
Turning to `O=C(O)C(F)(F)C(F)(F)C(F)(F)C(F)(F)C(F)(F)C(F)(F)C(F)(F)C(F)(F)C(F)(F)C(F)(F)F`, the AC50 is 4.33 µM (active) and 5.2 µM (active).
In the case of `O=C(OC1CCCCC1)c1ccccc1C(=O)OC1CCCCC1`, the AC50 is 25.7 µM (active).
For the compound `CC(=O)C(Cl)C(=O)N(C)C` (configuration not stated), the result was inactive.
The same measure, in the same setting: next, `O=Cc1cccc(Oc2ccccc2)c1`: “inactive”; `CCCCC(CC)CO[N+](=O)[O-]` (configuration not stated): “inactive”.

(Values after PubChem BioAssay (EPA / NIEHS).)
